SMN2 splice enh – enhancers of SMN2 splice variant expression; HEK293 SMN2-luciferase splicing reporter, luminescence, 30-36 h; Potency, µM (series often up to 46.1 µM), actives largely listed as activators; 2.8% of 210,000 active; also: nearly all actives have a fitted effect of over 55% in size
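HEK293 cells carry an SMN2 […]–luciferase reporter in which exon 7 inclusion puts luciferase in frame. Cells were plated 10-12 h before compound addition, then incubated 30-36 h at 37C. ONE-Glo luminescence was read; sodium butyrate at 4.5 mM final served as control.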
FLuc modulator – inhibits or activates purified firefly luciferase, miR-21 counter-screen; purified FLuc, Km substrates, luminescence inhibition; Potency, µM (top dose mostly 57.5 µM), hits mostly inhibitors; 6.9% of 360,000 active; also: nearly all actives have a fitted effect of over 55% in size
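Purified P. pyralis luciferase (10nM final) with 10uM D-luciferin and 10uM ATP (Km levels) in 50mM Tris acetate pH 7.5, 10mM Mg acetate, 0.01% Tween-20, 0.05% BSA; qHTS 6-point titration, ~60 µM downward; luminescence read.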
ELG1 DNA repair – ELG1-dependent DNA repair inhibition. HEK293T ELG1-luciferase reporter, luminescence, 16 h; DNA damage induced by 5-fluorouridine. Potency, µM (titrated, usually from 46.1 µM), hits mostly inhibitors. 2.3% of 330,000 active; also: nearly all actives have a fitted effect of over 55% in size
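Reporter activity after DNA damage by 5-fluorouridine is monitored. Compound-treated cells incubate 16 hr at 37 °C, then ONE-Glo is added for 30 min before luminescence reading.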
ELG1 genotoxic – induces genotoxicity in HEK293T cells with luciferase-tagged ELG1 | HEK293T ELG1-luciferase reporter, luminescence, 16 h | Potency, µM (highest dose often 46 µM), actives largely listed as activators | 1.3% of 330,000 active | AID 504466; also: nearly all actives have a fitted effect of over 60% in size
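ELG1-luciferase HEK293T cells, 2,000/well; compound pinned in; 16 hr, 37 °C, 5% CO2; ONE-Glo, 30 min RT; luminescence on CCD imager.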
NPC1 promoter act – activators of NPC1 promoter; Huh7 NPC1 promoter luciferase reporter, 24 h; Potency, µM (highest dose often 9.22 µM), most hits filed as activators; 2.4% of 320,000 active; AID 485313; also: nearly all actives have a fitted effect of over 60% in size
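Readout is luciferase luminescence, reflecting NPC1 promoter activation in stably transfected Huh7 cells after 24 h compound exposure at 37 °C in reduced-serum medium with 10% FBS.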
Rab9 prom act – activates the Rab9 promoter; Huh7 Rab9 promoter-luciferase reporter, luminescence, 24 h; Potency, µM (top dose mostly 9.22 µM), usual class: activators; 2.8% of 320,000 active; also: nearly all actives have a fitted effect of over 60% in size
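Stable Rab9-luc Huh7, 1500 cells/well, 2 h settle; cmpd in DMSO, 24 h, 37 °C/5% CO2; luciferase reagent 10 min RT; luminescence.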
ELG1 FLuc counter – luciferase inhibition in cell-free luciferin readout for ELG1 hits | shares compounds with ELG1 DNA repair | cell-free firefly luciferase luminescence counter-screen, ViewLux | Potency, µM (titrated, usually from 46.1 µM), most hits filed as inhibitors | 3% of 350 active
ELG1 Luc conf – human ELG1 repair inhibition, luciferase-tagged ELG1 confirmation; AID 624248; HEK293T ELG1-luciferase levels, luminescence; cells co-treated with 5-fluorouridine; Potency, µM (top dose mostly 46.1 µM), actives largely listed as inhibitors; 68% of 670 active; shares compounds with ELG1 DNA repair; also: nearly all actives have a fitted effect of over 55% in size
ELG1 MMS Luc – MMS-stimulated human ELG1 repair inhibition, confirmed | Potency, µM (doses to about 46.1 µM), actives largely listed as inhibitors | 53% of 670 active | HEK293T luciferase-tagged ELG1 level, MMS stimulated | shares compounds with ELG1 DNA repair; also: nearly all actives have a fitted effect of over 60% in size
ELG1 5FU viab – confirmation of ELG1 repair inhibitors: viability with 5FU; 670 tested, under 10 active; Potency, µM (series often up to 46.1 µM), most hits filed as cytotoxic; shares compounds with ELG1 DNA repair; cell viability with 5-FU, ELG1-dependent repair;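 also: ELG1-luc HEK293T cells cotreated with 5-fluorouridine at 10 µM final; viability measured 16 h after compound addition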
ELG1 MMS viab – confirmation of ELG1 repair inhibitors: viability with MMS; shares compounds with ELG1 DNA repair; Cell viability with MMS, ELG1-dependent DNA repair; Potency, µM (top dose mostly 46.1 µM), actives largely listed as cytotoxic; 33% of 670 active; AID 624251;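 also: ELG1-luc HEK293T cells co-treated with 10 µM MMS; viability read 16 h after compound addition; nearly all actives have a fitted effect of over 60% in size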
ELG1 unstim viab – counter-screen for ELG1 repair inhibitors: unstimulated cell viability | Potency, µM (series often up to 45.9 µM), most hits filed as cytotoxic | shares compounds with ELG1 DNA repair | cell viability counter-screen, unstimulated, luminescence | 8% of 900 active;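 also: compound exposure lasted 16 hours before reading; nearly all actives have a fitted effect of over 55% in size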
FLuc biochem – inhibits purified firefly luciferase, counter-screen for ELG1 hits. shares compounds with ELG1 DNA repair. 10% of 350 active. AID 624253. purified firefly luciferase, luminescence counter-screen. Potency, µM (titrated, usually from 57.5 µM), usual class: inhibitors
Of the large screens only hits and unclear results are named; the others gave an inactive call (follow-up assays come after a bar, where shown). Compounds with a hit are over-represented: about 9.2% of the library has one in this group of screens. Calls follow the shape of the dose curve; as a rule, active = well fitted curve in the direction sought with a large enough effect; inconclusive = small, poorly fitted or top-dose-only effect, or another doubt; inactive = no such curve, though single readings can be large; an effect the other way counts as inactive or inconclusive.

Cc1ccccc1OCC(=O)NC(=S)Nc1ccccc1N1CCN(S(C)(=O)=O)CC1	none (no result: SMN2 splice enh)
Cc1cccc(NCCC(=O)c2ccc([N+](=O)[O-])cc2)c1C	none
O=C(CSc1ncnc2c1cnn2-c1ccccc1)NCC1CCCO1 (configuration not stated)	none (no result: SMN2 splice enh)
NC(=O)c1sc2nc3c(c(-c4cccs4)c2c1N)CCCCC3	ELG1 DNA repair 0.82µM | ELG1 FLuc counter inconclusive | ELG1 Luc conf 1.12µM | ELG1 MMS Luc 4.45µM | ELG1 5FU viab inactive | ELG1 MMS viab inactive | ELG1 unstim viab inconclusive | FLuc biochem inactive
COc1cc(-c2cc(C(F)(F)F)n3ncc(C(=O)O)c3n2)cc(OC)c1OC	ELG1 DNA repair 4.1µM | ELG1 Luc conf 7.1µM | ELG1 MMS Luc inactive | ELG1 5FU viab inconclusive | ELG1 MMS viab inconclusive | ELG1 unstim viab inactive
CN1CCN(C(=O)c2cc3ccccc3[nH]2)CC1	none (no result: SMN2 splice enh)
CC(C)(C)C(=O)Nc1ccc(S(=O)(=O)N2CCC(c3nc4ccccc4[nH]3)CC2)cc1	ELG1 DNA repair 3.7µM (no result: SMN2 splice enh) | ELG1 Luc conf 2.5µM | ELG1 MMS Luc inactive | ELG1 5FU viab inconclusive | ELG1 MMS viab inactive | ELG1 unstim viab inactive
CCc1c(O)c2c(c(O)c1C(C)=O)C(=O)c1c(cc(O)c(C(=O)O)c1C(=O)O)C2=O	none (no result: FLuc modulator, ELG1 DNA repair, ELG1 genotoxic, NPC1 promoter act, Rab9 prom act)
CC(=O)c1cccc(NC(=O)COc2cc3oc(=O)c(CC(C)O)c(C)c3cc2Cl)c1 (configuration not stated)	ELG1 DNA repair 4.11µM | ELG1 Luc conf 6.28µM | ELG1 MMS Luc 22.3µM | ELG1 5FU viab inconclusive | ELG1 MMS viab inactive | ELG1 unstim viab inconclusive
CCOC(=O)N1CCC(NC(=O)C2CCCN(Cc3nc(-c4ccc(CC)cc4)oc3C)C2)CC1 (configuration not stated)	ELG1 DNA repair 2.3µM (no result: SMN2 splice enh) | ELG1 FLuc counter inactive | ELG1 Luc conf 7.9µM | ELG1 MMS Luc 2.5µM | ELG1 5FU viab inactive | ELG1 MMS viab 3.2µM | ELG1 unstim viab inconclusive | FLuc biochem inactive
COc1ccc(C2=NCCn3nc4cc([N+](=O)[O-])ccc4c32)cc1	none (no result: SMN2 splice enh)
O=C(CSc1nc2ccccc2c(=O)n1-c1ccc(Cl)cc1)N/N=C/C=C/c1ccccc1[N+](=O)[O-]	ELG1 DNA repair inconclusive
COc1cnc(-c2ccccn2)nc1Sc1ccc(Cl)cc1	ELG1 DNA repair 0.366µM | ELG1 FLuc counter inactive | ELG1 Luc conf 28.1µM | ELG1 MMS Luc inconclusive | ELG1 5FU viab inactive | ELG1 MMS viab inactive | ELG1 unstim viab inactive | FLuc biochem inactive
O=C(O)CC(c1ccc(Br)cc1)N1Cc2ccccc2C1=O (configuration not stated)	none (no result: SMN2 splice enh)

Compound activity from PubChem.
